Experimental data reported in PubChem BioAssay AID1159580 (chemical genetic matrix, 2015).
Where “and” joins values, the source holds several entries; their conditions need not be identical. Equal entries are not always repeated. In all, about 5,500 compounds went through this assay and about 2,000 (36%) were called active. Roughly 18% stayed inconclusive and do not appear here. Cut-off read from the data, not from the text of the source: active = normalized growth mostly below about 0.91 (no sharp cut-off); inconclusive = no clear call, values can overlap the other calls; inactive = mostly above about 0.92. The list shows a part of the results.

Assay: chemical genetic growth profiling, strain panel (AID 1159580);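 note: tested at 20 µM; growth read once vehicle control cultures reached saturation at 30 °C; 1 = growth at the plate median or of vehicle wells; lower values mean less growth of the strain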
Details: S. cerevisiae deletion strains, growth OD

Measured: normalized growth

CC1=C(/C=C/C(C)=C/C=C/C(C)=C/CO)C(C)(C)CCC1
inactive: locus YAL013W, strain DEP1, active compounds read low 1 | locus YAL021C, strain ccr4, active compounds read low 1.05 | locus YAL026C, strain drs2, active compounds read low 1.03 | locus YAL030W, strain snc1, active compounds read low 0.995 | locus YBL061C, strain skt5, active compounds read low 1.02 | locus YBR009C, strain hhf1, active compounds read low 0.961 | locus YBR021W, strain FUR4, active compounds read low 1.01 | locus YBR023C, strain chs3, active compounds read low 1.01 | locus YBR171W, strain sec66, active compounds read low 1.01 | locus YBR229C, strain ROT2, active compounds read low 0.969 | locus YBR231C, strain swc5, active compounds read low 0.983 | locus YBR279W, strain paf1, active compounds read low 1 | locus YCL011C, strain gbp2, active compounds read low 1.04 | locus YCL016C, strain dcc1, active compounds read low 1.04 | locus YCL029C, strain bik1, active compounds read low 1 | locus YCL061C, strain MRC1, active compounds read low 1.01 | locus YCL069W, strain vba3, active compounds read low 1.01 | locus YCR088W, strain abp1, active compounds read low 1.03 | locus YDL005C, strain med2, active compounds read low 1.02 | locus YDL035C, strain GPR1, active compounds read low 0.982 | locus YDL040C, strain nat1, active compounds read low 0.998 | locus YDL074C, strain BRE1, active compounds read low 0.938 | locus YDL101C, strain DUN1, active compounds read low 0.977 | locus YDL134C, strain PPH21, active compounds read low 1.02 | locus YDL185W, strain tfp1, active compounds read low 0.997 | locus YDL192W, strain arf1, active compounds read low 1 | locus YDR001C, strain nth1, active compounds read low 1.01 | locus YDR069C, strain doa4, active compounds read low 1.04 | locus YDR101C, strain arx1, active compounds read low 0.993 | locus YDR137W, strain rgp1, active compounds read low 1.03 | locus YDR150W, strain NUM1, active compounds read low 1 | locus YDR159W, strain sac3, active compounds read low 0.968 | locus YDR162C, strain NBP2, active compounds read low 0.993 | locus YDR195W, strain ref2 0.988 | locus YDR297W, strain sur2, active compounds read low 1 | locus YDR318W, strain mcm21, active compounds read low 1 | locus YDR334W, strain swr1, active compounds read low 1.02 | locus YDR335W, strain msn5, active compounds read low 1.02 | locus YDR388W, active compounds read low 1 | locus YDR392W, strain spt3, active compounds read low 0.965 | locus YDR502C, strain sam2, active compounds read low 1 | locus YEL003W, strain gim4, active compounds read low 1 | locus YEL037C, strain rad23, active compounds read low 1 | locus YEL061C, strain CIN8 (second series), active compounds read low 1.01 | locus YEL061C, strain CIN8, active compounds read low 0.992 | locus YER015W, strain faa2, active compounds read low 1.01 | locus YER016W, strain bim1, active compounds read low 1.06 | locus YER110C, active compounds read low 0.999 | locus YER111C, strain swi4, active compounds read low 1 | locus YER155C, strain BEM2 (second series), active compounds read low 1.07 | locus YER155C, strain BEM2, active compounds read low 1.01 | locus YER167W, strain BCK2, active compounds read low 1 | locus YFR010W, strain ubp6, active compounds read low 0.988 | locus YGL078C, strain dbp3, active compounds read low 1.01 | locus YGL086W, strain mad1, active compounds read low 0.983 | locus YGL167C, strain pmr1, active compounds read low 1.01 | locus YGL173C, strain kem1, active compounds read low 0.971 | locus YGL227W, strain vid30, active compounds read low 1 | locus YGL240W, strain doc1, active compounds read low 1.01 | locus YGL248W, strain PDE1, active compounds read low 0.965 | locus YGL253W, strain hxk2, active compounds read low 0.993 | locus YGR078C, strain PAC10, active compounds read low 0.967 | locus YGR135W, strain pre9, active compounds read low 1 | locus YGR252W, strain gcn5, active compounds read low 0.985 | locus YHR013C, strain ard1, active compounds read low 1.04 | locus YHR027C, strain rpn1, active compounds read low 1.01 | locus YHR030C, strain SLT2, active compounds read low 1.01 and 0.999 | locus YHR079C, strain IRE1 (second series), active compounds read low 1.01 | locus YHR079C, strain IRE1, active compounds read low 1.04 | locus YHR094C, strain hxt1, active compounds read low 1.01 | locus YHR129C, strain ARP1, active compounds read low 1.01 | locus YHR142W, strain chs7, active compounds read low 1 | locus YHR200W, strain rpn10, active compounds read low 1 | locus YIL066C, strain RNR3, active compounds read low 0.964 | locus YIL073C, strain SPO22, active compounds read low 1.01 | locus YIL125W, strain kgd1, active compounds read low 0.995 | locus YIR030C, strain dcg1, active compounds read low 0.998 | locus YJL092W, strain hpr5, active compounds read low 1 | locus YJL095W, strain BCK1 (second series), active compounds read low 1 | locus YJL095W, strain BCK1, active compounds read low 0.924 and 1.01 | locus YJL115W, strain asf1, active compounds read low 1.01 | locus YJL129C, strain trk1, active compounds read low 0.985 | locus YJL134W, strain LCB3, active compounds read low 1.01 | locus YJL154C, strain vps35, active compounds read low 1.02 | locus YJL164C, strain tpk1, active compounds read low 0.993 | locus YJL166W, strain qcr8, active compounds read low 0.967 | locus YJL168C, strain set2, active compounds read low 0.997 | locus YJL187C, strain SWE1 (second series), active compounds read low 0.96
